The text below walks through data of PubChem BioAssay (NCI).

Some test systems named below: NCI-H23 lung; NCI-H226 lung; NCI-H322M lung; HOP-62 NSCLC; NCI-H460 lung; A549/ATCC NSCLC; 786-0 renal; COLO 205 colon; DU-145 prostate; K-562 leukemia; MALME-3M melanoma; MDA-MB-231 breast; RXF 393 renal; SF-268 CNS; SF-295 CNS; SF-539 CNS; UACC-257 melanoma; M14 melanoma.
Holding throughout (assay): NCI-60 one-dose screen, 48 h (100 = growth as untreated, 0 = no growth, -100 = all killed)
Settings in all cases: 10 µM unless noted

The panel holds about 83,000 compounds, 20% with a hit somewhere; the sample as a whole holds those more often.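 Testing used 96-well plates and a 48-hour single-concentration exposure. Example: -40 means 40% of the starting cells died.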 A number with no mark means an inactive call. The source made the active and inactive calls. The calls were made as follows: active = growth percent below 10; inactive = the rest.

For `O=P(OCCCl)(OCCCl)C(O)c1ccccc1Cl` (centres undefined), the growth was 106% in the assay with NCI-H23 lung; 100% in the assay on NCI-H226 lung; 97% in the assay with NCI-H322M lung; 96.2% in the assay with HOP-62 NSCLC; 115% with NCI-H460 lung; 111% with A549/ATCC NSCLC. The growth is 110% with 786-0 renal; 101% in the assay on COLO 205 colon; 112% in the assay on DU-145 prostate; 96.6% with K-562 leukemia; 96.7% in the assay with MALME-3M melanoma; 108% with MDA-MB-231 breast. The growth in the assay with RXF 393 renal was 125%; in the assay on SF-268 CNS, 103%; with SF-295 CNS, 102%; in the assay on SF-539 CNS, 98.1%; with UACC-257 melanoma it was 137%; in the assay on M14 melanoma it was 105%.

`COc1ccc2c(c1)cn1c3ccc(O)cc3[nH]c(=O)c21`: the growth is 23.3% in the assay with NCI-H23 lung; 45.9% in the assay with NCI-H226 lung; 41.1% in the assay with NCI-H322M lung; 25.8% with HOP-62 NSCLC; -52.4% (active) with NCI-H460 lung; 26.8% in the assay on A549/ATCC NSCLC. For the same compound, the growth in the assay with 786-0 renal is 22.9%; with COLO 205 colon, 4.21% (active); in the assay on DU-145 prostate, 15.4%; in the assay with K-562 leukemia, -5.1% (active); with MALME-3M melanoma, 62.5%; in the assay on MDA-MB-231 breast it was 25.5%. In addition, the growth was -3.01% (active) in the assay on RXF 393 renal; 16.9% with SF-268 CNS; 22.5% with SF-295 CNS; -4.58% (active) in the assay with SF-539 CNS; 51.4% with UACC-257 melanoma; 14.7% with M14 melanoma.

Take `CC(O)CN(CCO)CCN(CCO)CC(C)O` (centres undefined): the growth in the assay with NCI-H23 lung was 111%; in the assay with NCI-H226 lung, 99.3%; in the assay on NCI-H322M lung it was 103%; in the assay with HOP-62 NSCLC, 110%; in the assay with NCI-H460 lung, 109%; in the assay on A549/ATCC NSCLC, 102%. The growth was 94.6% in the assay with 786-0 renal; 115% in the assay on COLO 205 colon; 106% in the assay on DU-145 prostate; 107% with K-562 leukemia; 106% in the assay on MALME-3M melanoma; 115% with MDA-MB-231 breast. Besides, the growth was 93% in the assay with RXF 393 renal; 107% in the assay on SF-268 CNS; 94.2% with SF-295 CNS; 94.8% with SF-539 CNS; 108% with UACC-257 melanoma; 106% in the assay with M14 melanoma.

For `CCC(C)CC(N)O` (centres undefined), the growth in the assay on NCI-H23 lung is 105%; with NCI-H226 lung, 98%; with NCI-H322M lung, 116%; in the assay on HOP-62 NSCLC, 122%; in the assay with NCI-H460 lung, 108%; in the assay with A549/ATCC NSCLC it was 106%. Further, the growth is 105% with 786-0 renal; 109% in the assay on COLO 205 colon; 114% in the assay on DU-145 prostate; 108% in the assay with K-562 leukemia; 130% with MALME-3M melanoma; 116% in the assay on MDA-MB-231 breast. The growth with RXF 393 renal is 91.8%; in the assay on SF-268 CNS, 108%; in the assay on SF-295 CNS, 99.4%; in the assay on SF-539 CNS, 107%; with UACC-257 melanoma, 102%; in the assay with M14 melanoma, 103%.

Regarding `CC(C)(CNC1CCCCC1)OC(=O)c1ccccc1`, the growth was 107% with NCI-H23 lung; 97.8% in the assay with NCI-H226 lung; 103% with NCI-H322M lung; 102% in the assay with HOP-62 NSCLC; 106% with NCI-H460 lung; 108% in the assay with A549/ATCC NSCLC. In addition, the growth in the assay on 786-0 renal is 100%; in the assay on COLO 205 colon, 104%; in the assay on DU-145 prostate, 104%; in the assay with K-562 leukemia, 94.1%; in the assay on MALME-3M melanoma it was 99.2%; with MDA-MB-231 breast it was 110%. Also, the growth in the assay on RXF 393 renal was 102%; in the assay with SF-268 CNS it was 107%; in the assay on SF-295 CNS, 94.1%; in the assay on SF-539 CNS it was 108%; in the assay on UACC-257 melanoma, 110%; in the assay with M14 melanoma, 102%.

As for `O=C(Nc1ccc(-n2cc(-c3ccncc3)c(-c3ccc(Cl)c(O)c3)n2)cc1)Nc1cc(C(F)(F)F)cc(C(F)(F)F)c1`, the growth with NCI-H23 lung was 15.4%; in the assay with NCI-H226 lung, 42%; in the assay on NCI-H322M lung, 41.9%; with HOP-62 NSCLC, 14%; with NCI-H460 lung, 5.79% (active); in the assay on A549/ATCC NSCLC, 17.6%. In addition, the growth in the assay on 786-0 renal was -60.1% (active); in the assay on COLO 205 colon, -55.2% (active); in the assay on DU-145 prostate, 36.4%; in the assay with K-562 leukemia it was 17.6%; with MALME-3M melanoma, 12%; with MDA-MB-231 breast it was 21.5%. Moreover, the growth in the assay with RXF 393 renal is -11.2% (active); in the assay on SF-268 CNS, 25.9%; with SF-295 CNS, -5.6% (active); in the assay with SF-539 CNS, 30.3%; with UACC-257 melanoma, 8.73% (active); in the assay on M14 melanoma, 6.9% (active).

For `COc1cccc(-c2cc(-c3cc4ccccc4oc3=O)nc(N)n2)c1`, the growth in the assay on NCI-H23 lung was 101%; in the assay with NCI-H226 lung, 91.2%; in the assay with NCI-H322M lung, 123%; with HOP-62 NSCLC, 97.7%; in the assay with NCI-H460 lung, 102%; with A549/ATCC NSCLC, 95%. The growth in the assay with 786-0 renal was 101%; with COLO 205 colon, 108%; in the assay on DU-145 prostate it was 112%; with K-562 leukemia, 99%; in the assay with MALME-3M melanoma, 121%; with MDA-MB-231 breast it was 90.4%. Further, the growth is 108% with RXF 393 renal; 101% with SF-268 CNS; 125% with SF-295 CNS; 132% with SF-539 CNS; 108% in the assay on UACC-257 melanoma; 100% in the assay with M14 melanoma.

Regarding `CC(=O)NCCN`, the growth with NCI-H23 lung is 111%; in the assay on NCI-H226 lung, 97.5%; in the assay on NCI-H322M lung it was 108%; in the assay with HOP-62 NSCLC it was 108%; in the assay on NCI-H460 lung, 109%; with A549/ATCC NSCLC, 96.6%. The growth is 98.3% with 786-0 renal; 106% with COLO 205 colon; 116% in the assay on DU-145 prostate; 101% in the assay with K-562 leukemia; 100% with MALME-3M melanoma; 101% in the assay with MDA-MB-231 breast. Moreover, the growth is 90.1% in the assay with RXF 393 renal; 108% in the assay with SF-268 CNS; 101% in the assay on SF-295 CNS; 94.9% with SF-539 CNS; 86.9% with UACC-257 melanoma; 108% with M14 melanoma.
